Consider nine compounds from PubChem BioAssay.

Calls of active or inactive are those of the source. Unless noted, how the calls were made is not given here.

Assay [1] can be described thus: A549 cell viability effects, profiling panel, calcein-AM fluorescence, 48 h, basal (AID 1162). Further: test concentration not given here. The settings on record: higher = more signal.
The nature of assay [2]: adipocyte viability effects, profiling panel, cell-based, 3T3-L1 adipocytes, calcein-AM fluorescence, 48 h, basal (AID 1163). Further: test concentration not given here. As to conditions: 3T3-L1 adipocytes viability, higher = more signal.
Assay [3] can be described thus: HepG2 cell viability effects, profiling panel, calcein-AM fluorescence, 48 h, basal (AID 1164). Further: test concentration not given here. The settings on record: higher = more signal.
The nature of assay [4]: MM1S cell viability effects, profiling panel, calcein-AM fluorescence, 48 h, basal (AID 1165).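 Further: viability of MM1S multiple myeloma cells under basal unstimulated conditions; test concentration not given here.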 The settings on record: higher = more signal.
Assay [5] can be described thus: basal RPMI8226 viability, no added stimulus, profiling panel, cell-based, calcein-AM fluorescence, 48 h, PK04 Diversity Set (AID 1166).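 Further: cells grown under basal conditions without added stimulus; test concentration not given here.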 As to conditions: RPMI8226 myeloma viability, higher = more signal.
The nature of assay [6]: basal HepG2 mitochondrial membrane potential changes, profiling panel, cell-based, JC-1 fluorescence, 24 h, 100 nL compound (AID 1167). Further: test concentration not given here. The settings on record: higher = more signal.
Assay [7] in a line: basal 3T3-L1 adipocyte mitochondrial potential changes, profiling panel, cell-based, JC-1 fluorescence, 3T3-L1 adipocytes, 24 h, 100 nL compound (AID 1168). Further: test concentration not given here. As to conditions: JC-1 mitochondrial fluorescence, higher = more signal, called active from +8 up or from −8 down.
Assay [8] in a line: basal RPMI8226 mitochondrial membrane potential changes, profiling panel, cell-based, JC-1 fluorescence, 24 h, 100 nL compound (AID 1169). Further: test concentration not given here. The settings on record: RPMI8226 myeloma, JC-1 mitochondrial potential fluorescence, higher = more signal.
Assay [9] in a line: basal MM1S mitochondrial membrane potential changes, profiling panel, cell-based, JC-1 fluorescence, 24 h, 100 nL compound (AID 1170). Further: test concentration not given here. The settings on record: higher = more signal.
A short description of assay [10]: A549 lung cancer cell viability effects, profiling panel, resazurin fluorescence, 24 h, PK04 Diversity Set (AID 1171). Further: test concentration not given here. The settings on record: higher = more signal, called active from +8 up or from −8 down.
The nature of assay [11]: HepG2 liver cancer cell viability effects, profiling panel, resazurin fluorescence, 24 h, PK04 Diversity Set (AID 1172). Further: test concentration not given here. As to conditions: higher = more signal.
A short description of assay [12]: basal S. cerevisiae growth modulation, no modifier, primary screen, OD600, strain BY4716, 24 h, basal condition (AID 1173). The settings on record: OD600, 24 h, higher = more signal, called active from +8 up or from −8 down.
Assay [13] can be described thus: MM1S myeloma cell viability, profiling panel, resazurin fluorescence, basal, 24 h, PK04 Diversity Set (AID 1174).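 Further: MM1S multiple myeloma cell line; test concentration not given here.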 The settings on record: higher = more signal, called active from +8 up or from −8 down. (In general: Alamar Blue is a resazurin reagent that responds to reducing activity.)
Assay [14] addresses Dihydroorotate dehydrogenase (quinone), mitochondrial (Plasmodium falciparum (isolate 3D7)) (UniProt Q08210). As to the kind of experiment: PfDHODH enzyme inhibitors, primary screen, biochemical, C-terminal His tag, absorbance 600 nm (AID 1175).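 Further: recombinant parasite enzyme with a five histidine tag at its C terminus; test concentration not given here.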 The settings on record: DCIP absorbance 600 nm, higher = more signal, called active from +8 up or from −8 down.
A short description of assay [15]: P. aeruginosa biofilm formation inhibitors, primary screen, strain PAO1, LB-PBS medium, absorbance 600 nm (AID 1176). Further: test concentration not given here. The settings on record: P. aeruginosa PAO1 growth/biofilm, A600, 12 h; higher = more signal.
Assay [16] in a line: S. cerevisiae RM11-1a growth modifiers, primary screen, strain RM11-1a, OD600, basal, 24 h (AID 1177).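 Further: cultures grown under basal conditions with no added stressor; test concentration not given here.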 As to conditions: OD600, 24 h, higher = more signal, called active from +8 up or from −8 down.
Assay [17] in a line: E. coli acrAB mutant growth effects, primary screen, E. coli filamentation inducers, strain DRC39, OD650, 24 h (AID 1178).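 Further: growth measured as culture turbidity by optical density at 650 nm; test concentration not given here.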 The settings on record: higher = more signal, called active from +8 up or from −8 down.
The nature of assay [18]: E. coli acrAB mutant growth effects, primary screen, E. coli filamentation inducers, strain DRC39, OD650, 48 h (AID 1179).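 Further: screen aims at cell division blockers that make cells filament.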 As to conditions: E. coli DRC39 delta-acrAB growth, higher = more signal, called active from +8 up or from −8 down.
Assay [19] can be described thus: RPMI8226 myeloma cell viability, profiling panel, resazurin fluorescence, basal, 24 h, PK04 Diversity Set (AID 1180).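 Further: RPMI8826 multiple myeloma cell line at 5000 cells per well; test concentration not given here.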 As to conditions: higher = more signal.
The target in assay [20] is E3 ubiquitin-protein ligase XIAP (Homo sapiens) (UniProt P98170). As to the kind of experiment: XIAP binders, primary screen, biophysical, small-molecule microarray, fluorescence 635 nm (AID 1181).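 Further: score merges 667 nm emission and signal to noise over triplicate slides.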 As to conditions: small-molecule microarray binding, higher = more signal.
Sequence of E3 ubiquitin-protein ligase XIAP (Homo sapiens) (P98170 whole entry, looked up): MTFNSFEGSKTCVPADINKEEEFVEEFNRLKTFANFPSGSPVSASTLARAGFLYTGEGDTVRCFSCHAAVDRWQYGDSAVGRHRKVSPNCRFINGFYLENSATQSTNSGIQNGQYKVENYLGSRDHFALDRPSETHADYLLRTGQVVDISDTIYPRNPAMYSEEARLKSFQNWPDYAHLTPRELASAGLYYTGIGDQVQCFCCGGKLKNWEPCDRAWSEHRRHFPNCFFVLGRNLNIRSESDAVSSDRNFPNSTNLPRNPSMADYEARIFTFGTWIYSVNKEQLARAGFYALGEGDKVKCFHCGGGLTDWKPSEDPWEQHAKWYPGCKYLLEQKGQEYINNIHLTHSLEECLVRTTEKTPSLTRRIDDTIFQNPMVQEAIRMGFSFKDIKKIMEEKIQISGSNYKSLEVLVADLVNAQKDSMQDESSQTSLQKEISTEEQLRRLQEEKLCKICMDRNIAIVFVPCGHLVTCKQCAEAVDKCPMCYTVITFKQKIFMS

Sequence of Dihydroorotate dehydrogenase (quinone), mitochondrial (Plasmodium falciparum (isolate 3D7)) (Q08210 whole entry, looked up): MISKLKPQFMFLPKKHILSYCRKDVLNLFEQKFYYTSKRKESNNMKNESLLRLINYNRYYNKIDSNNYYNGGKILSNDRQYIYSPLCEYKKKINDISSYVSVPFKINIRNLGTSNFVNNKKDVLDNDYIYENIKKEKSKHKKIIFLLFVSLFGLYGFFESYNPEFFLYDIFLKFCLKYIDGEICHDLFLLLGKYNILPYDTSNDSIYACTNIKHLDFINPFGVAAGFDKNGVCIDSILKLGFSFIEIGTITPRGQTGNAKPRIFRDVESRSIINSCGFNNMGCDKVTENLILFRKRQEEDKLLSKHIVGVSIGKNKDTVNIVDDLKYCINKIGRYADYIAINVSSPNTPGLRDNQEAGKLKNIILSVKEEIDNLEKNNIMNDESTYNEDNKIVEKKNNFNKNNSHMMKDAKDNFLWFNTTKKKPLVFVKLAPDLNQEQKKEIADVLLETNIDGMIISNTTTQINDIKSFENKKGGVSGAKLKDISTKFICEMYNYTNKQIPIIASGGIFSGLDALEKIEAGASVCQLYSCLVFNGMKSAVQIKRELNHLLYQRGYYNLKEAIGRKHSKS

For `COCCOC(=O)N1C(=O)[C@@]2(c3cc(C#CCCO)ccc31)[C@H](C(N)=O)[C@H]1C(=O)O[C@H](c3ccccc3)[C@H](c3ccccc3)N1[C@@H]2c1ccc(O)cc1`, the z-score was -0.272 in [1]; 0.24 in assay [2]; -0.05 in assay [3]; 0.0119 in assay [4]; -1.2 in assay [5]; -0.537 in [6]. For the same compound, the z-score in assay [7] is -0.142 (inactive); in [8] it was -0.105; in [9], 0.0477; in [10], -0.3 (inactive); in assay [11], -0.256; in assay [12], -0.089 (inactive). Also, the z-score is 0.0773 (inactive) in assay [13]; 0.181 (inactive) in assay [15]; -0.204 (inactive) in assay [16]; 0.125 (inactive) in assay [17]; -0.176 (inactive) in assay [18]; -0.104 in assay [19]. Besides, the figures for the composite z-score in assay [14] and in [20] were -0.176 (inactive) and 0.142, respectively.

As to `C=CCOC(=O)[C@@H]1[C@H]2C(=O)O[C@H](c3ccccc3)[C@H](c3ccccc3)N2[C@H](c2ccc(OCCOC(=O)[C@H]3C[C@H]4C(=O)N5CCC[C@H]5C(=O)N4[C@H]3c3ccc(O)cc3)cc2)[C@@]12C(=O)Nc1ccc(I)cc12`, the z-score in [1] was 0.0077; in assay [2] it was 0.205; in assay [3], -1.02; in [4] it was -1.75; in [5] it was -1.31; in assay [6] it was -1.7. The z-score in assay [7] is 1.24 (inactive); in assay [8], -0.81; in [9] it was -1.27; in assay [10], -0.685 (inactive); in assay [11], -0.91; in assay [12] it was 0.148 (inactive). For the same compound, the z-score is 0.119 (inactive) in [13]; 3.16 (inactive) in [15]; 1.27 (inactive) in [16]; 0.0092 (inactive) in assay [17]; -0.743 (inactive) in assay [18]; -0.432 in [19]. Besides, the composite z-score in [14] was 1.01 (inactive); in [20], -0.02.

For `C=CCNC(=O)[C@@H]1[C@H]2C(=O)O[C@H](c3ccccc3)[C@H](c3ccccc3)N2[C@H](c2ccc(OCCO)cc2)[C@@]12C(=O)Nc1ccc(C#CCC(C(=O)OC)C(=O)OC)cc12`, the z-score in assay [1] is -0.305; in assay [2], 1.09; in assay [3], 0.22; in [4] it was -3.45; in [5] it was -4.16; in assay [6] it was 0.644. Besides, the z-score in [7] was 1.39 (inactive); in [8], -0.907; in [9], -1.63; in [10], 1.39 (inactive); in assay [11], 0.874; in assay [12], 1.12 (inactive). The z-score was -6.55 (inactive) in assay [13]; 1.89 (inactive) in assay [15]; 2.26 (inactive) in assay [16]; 0.196 (inactive) in [17]; 0.286 (inactive) in assay [18]; -5.98 in [19]. Further, the values for the composite z-score in [14] and in assay [20] were -4.92 (inactive) and 0.132, respectively.

As to `Cc1ccccc1C(O)C1C=CC2C(=O)N(c3ccccc3)C(=O)C2N1Nc1ccc(C(C)C)cc1` (stereo not given), the z-score in [1] was -0.0475; in assay [2] it was -0.127; in assay [3], -0.169; in assay [4], -0.136; in [5] it was -0.727; in assay [6], -2.15. The z-score in assay [7] is -1.8 (inactive); in assay [8], -0.754; in assay [9], -0.0109; in assay [10] it was -1.41 (inactive); in [11] it was -1.7; in [12], -0.945 (inactive). For the same compound, the z-score in assay [13] was -1.31 (inactive); in assay [15], 0.807 (inactive); in assay [16] it was 1.93 (inactive); in assay [17], -0.765 (inactive); in assay [18], -1.14 (inactive); in [19], -1.06. Also, the composite z-score in [14] is 1.82 (inactive); in [20], 1.24.

For `COc1ccc(/C=C/C=O)cc1`, the z-score in assay [1] was 0.637; in assay [2], -0.243; in assay [3], 0.0562; in assay [4], 0.418; in assay [5] it was -1.22; in assay [6] it was 0.555. Besides, the z-score is 0.754 (inactive) in assay [7]; -0.464 in [8]; -0.0737 in [9]; -0.925 (inactive) in [10]; -0.316 in assay [11]; -3.59 (inactive) in assay [12]. Moreover, the z-score is -0.998 (inactive) in assay [13]; 0.0061 (inactive) in assay [15]; 0.313 (inactive) in assay [16]; 0.154 (inactive) in [17]; 0.0154 (inactive) in assay [18]; -0.495 in assay [19]. The composite z-score in assay [14] was -0.291 (inactive); in [20] it was 0.128.

Turning to `C[C@@]1([C@@H](NC(=O)c2ccc(-c3ccccc3)cc2)c2ccc(Cl)cc2)C[C@H]1C1CCCCC1`, the z-score was -1.18 in [1]; -0.52 in assay [2]; -0.934 in [3]; -3.43 in assay [4]; -4.76 in [5]; -2.21 in assay [6]. In addition, the z-score in assay [7] is -1.07 (inactive); in assay [8], -0.902; in assay [9], -2.73; in [10], 0.602 (inactive); in assay [11], -0.953; in assay [12] it was 1.52 (inactive). For the same compound, the z-score is -2.24 (inactive) in assay [13]; -0.195 (inactive) in assay [15]; 2 (inactive) in assay [16]; -0.325 (inactive) in assay [17]; -0.561 (inactive) in [18]; -6.37 in [19]. Also, the composite z-score in [14] is -0.0475 (inactive); in assay [20] it was 0.119.

For the compound `CC(C)OC(=O)C=C1C[C@@H](c2ccccn2)O[C@@H](c2ccccn2)O1`, the z-score in assay [1] is -0.564; in assay [2] it was -0.631; in assay [3], -0.217; in assay [4], 0.667; in assay [5] it was -1.14; in assay [6], -0.894. Moreover, the z-score was -0.341 (inactive) in assay [7]; 0.65 in assay [8]; -0.816 in [9]; 0.118 (inactive) in assay [10]; -0.802 in [11]; -1.97 (inactive) in [12]. Besides, the z-score was -0.377 (inactive) in [13]; 0.0362 (inactive) in assay [15]; -0.391 (inactive) in assay [16]; -0.471 (inactive) in [17]; 0.115 (inactive) in assay [18]; -0.474 in assay [19]. Also, the results for the composite z-score in [14] and in assay [20] were 0.409 (inactive) and 0.462, respectively.

As to `CCCCN1CC=CC23O[C@@H]4C=CCCOC(=O)C4[C@H]2C(=O)N(CCCCCCO)[C@@H]3C1=O` (stereo not given in full), the z-score in assay [1] was 0.384; in assay [2], -0.585; in assay [3], 0.441; in assay [4] it was 1.51; in [5], -0.363; in [6] it was 0.493. Further, the z-score was 0.271 (inactive) in assay [7]; -0.109 in assay [8]; -0.399 in [9]; -0.176 (inactive) in assay [10]; 0.0635 in [11]; 0.254 (inactive) in assay [12]. The z-score was -0.846 (inactive) in [13]; -0.14 (inactive) in [15]; 0.308 (inactive) in [16]; 0.013 (inactive) in assay [17]; 0.383 (inactive) in assay [18]; -0.461 in assay [19]. For the same compound, the composite z-score in assay [14] is -1.01 (inactive); in assay [20] it was -0.141.

With `C=C(C(=O)CC[C@@H](OC(=O)c1cccnc1)c1ccccc1OCCO)C(C)C`, the z-score in [1] was -0.125; in assay [2] it was 0.909; in [3], -0.599; in assay [4], -1.81; in [5], -1.08; in [6], -1.17. Also, the z-score in [7] was 0.208 (inactive); in assay [8], -0.356; in assay [9], -1.07; in [10] it was -0.414 (inactive); in assay [11], -0.0206; in [12], -1.51 (inactive). Moreover, the z-score was -0.444 (inactive) in assay [13]; 0.613 (inactive) in [15]; -0.337 (inactive) in assay [16]; 0.335 (inactive) in assay [17]; 0.195 (inactive) in assay [18]; -0.632 in [19]. Further, the composite z-score in assay [14] was -0.0125 (inactive); in assay [20], -0.0872.
